According to PubChem BioAssay (NCI):
Values joined by “and” are separate entries in the source; they are usually repeats but may differ in a detail not shown here. Equal entries are not always repeated. This is part of a sample that, as a whole, favours compounds with a hit. Of some 79,000 tested, about 15% had one in any assay. Where a structure was tested more than once in an assay, its records may differ in their call. Active and inactive are the calls of the source. No stated cut-off is given here; in the data, active means growth inhibition above about 70%; inactive means the rest.

Key:
[1] = NCI Yeast Anticancer Drug Screen. Data for the rad50 strain (AID 155);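 further: 0% = growth of vehicle-only cultures of the same strain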; conditions: S. cerevisiae rad50 strain growth inhibition, stronger effect = higher value
How it was run: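 Yeast carrying a defined DNA repair defect were exposed to test compounds, and growth was compared with vehicle-treated controls to give percent inhibition.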

[2] = NCI Yeast Anticancer Drug Screen. Data for the mec2-1 strain (AID 157); conditions: S. cerevisiae mec2-1 strain, stronger effect = higher value
How it was run: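 Using mec2-1 yeast: add compound, measure growth, express inhibition versus vehicle-treated cultures.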

[3] = NCI Yeast Anticancer Drug Screen. Data for the sgs1 mgt1 strain (AID 161);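 further: 0% = growth of cultures given vehicle only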; conditions: S. cerevisiae sgs1 mgt1 strain, stronger effect = higher value
How it was run: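 Yeast cells carrying a defined DNA-repair defect were exposed to test compounds. Growth inhibition was measured relative to vehicle-treated controls.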

[4] = NCI Yeast Anticancer Drug Screen. Data for the cln2 rad14 strain (AID 165);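 further: 0% = growth equal to vehicle treated cultures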; conditions: S. cerevisiae cln2 rad14 strain, stronger effect = higher value
How it was run: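 Yeast strain cln2 rad14, bearing defects in cell cycle control and DNA repair, serves as the test system; values reflect growth inhibition compared with vehicle.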

[5] = NCI Yeast Anticancer Drug Screen. Data for the bub3 strain (AID 167); conditions: S. cerevisiae bub3 mutant strain, stronger effect = higher value
How it was run: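 Compounds were applied to a genetically altered yeast strain carrying a cell-cycle control defect. Growth inhibition was scored against vehicle-treated controls.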

[6] = NCI Yeast Anticancer Drug Screen. Data for the mlh1 rad18 strain (AID 175); conditions: S. cerevisiae mlh1 rad18 strain growth inhibition, stronger effect = higher value
How it was run: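 Steps: expose repair-defective yeast to compound; measure growth; express inhibition against vehicle-treated controls.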

[7] = at 5.0 µM (retest, dose inferred, filed as 0.5)
[8] = at 50.0 µM (retest, dose inferred, filed as 5.0)

Row | Compound | growth inhibition [1, 7] | growth inhibition [1, 8] | growth inhibition ([1]; at 50.0 µM) | growth inhibition [2, 7] | growth inhibition [2, 8] | growth inhibition ([2]; at 50.0 µM) | growth inhibition [3, 7] | growth inhibition [3, 8] | growth inhibition ([3]; at 50.0 µM) | growth inhibition [4, 7] | growth inhibition [4, 8] | growth inhibition ([4]; at 50.0 µM) | growth inhibition [5, 7] | growth inhibition [5, 8] | growth inhibition ([5]; at 50.0 µM) | growth inhibition [6, 7] | growth inhibition [6, 8] | growth inhibition ([6]; at 50.0 µM)
1 | O=C1C(=Cc2c[nH]c3ccccc23)C(=O)c2ccccc21 | 11% (inactive) | 93% (active) | -9.1% (inactive) and 69.2% (inactive) | -24% (inactive) | 96% (active) | -6.4% (inactive) and 69.5% (inactive) | -1% (inactive) | 91% (active) | 0.1% (inactive) and 71.1% (active) | 6% (inactive) | 83% (active) | 2.15% (inactive) and 32.4% (inactive) | 3% (inactive) | 95% (active) | -15.7% (inactive) and 62.8% (inactive) | -1% (inactive) | 96% (active) | -1.65% (inactive) and 78.5% (active)
2 | CCCCCCCCCCCCCCCCCC(=O)NCCO | -3% (inactive) | -6% (inactive) | -12.3% (inactive) and 16.8% (inactive) | -1% (inactive) | -5% (inactive) | -6.6% (inactive) and -7.3% (inactive) | 0% (inactive) | -4% (inactive) | -20.2% (inactive) and -8.5% (inactive) | 1% (inactive) | -8% (inactive) | -23.9% (inactive) and 37.4% (inactive) | 4% (inactive) | 7% (inactive) | -3.75% (inactive) and 1.55% (inactive) | 0% (inactive) | -8% (inactive) | 3.7% (inactive) and 10.8% (inactive)
3 | NNc1c2ccccc2nc2ccccc12 | 9% (inactive) | 79% (active) | 21.1% (inactive) and 95.8% (active) | 6% (inactive) | 43% (inactive) | 18.4% (inactive) and 85.8% (active) | 1% (inactive) | 47% (inactive) | -10% (inactive) and 94% (active) | 4% (inactive) | 38% (inactive) | -19.1% (inactive) and 92.5% (active) | -5% (inactive) | 48% (inactive) | -21.5% (inactive) and 93.5% (active) | 2% (inactive) | 86% (active) | 8.4% (inactive) and 96.8% (active)
4 | C=CCC(O)c1ccc(C(C)C)cc1 (stereo not given) | 3% (inactive) | 7% (inactive) | 18.9% (inactive) and -7.9% (inactive) | 1% (inactive) | -3% (inactive) | -7.55% (inactive) and -1.05% (inactive) | -2% (inactive) | 1% (inactive) | -5.65% (inactive) and 13.1% (inactive) | -3% (inactive) | 0% (inactive) | -5% (inactive) and 16.4% (inactive) | 10% (inactive) | 16% (inactive) | -2.85% (inactive) and -2.2% (inactive) | 0% (inactive) | 7% (inactive) | 15.4% (inactive) and -13.9% (inactive)
5 | CC(C)(C)OC(=O)NOc1ccc([N+](=O)[O-])cc1[N+](=O)[O-] | 22% (inactive) | 99% (active) | 98.7% (active) and 99.5% (active) | 4% (inactive) | 100% (active) | 99.5% (active) and 99.7% (active) | 38% (inactive) | 100% (active) | 99.5% (active) | 8% (inactive) | 99% (active) | 97.2% (active) and 99.5% (active) | 9% (inactive) | 99% (active) | 99.2% (active) and 99.5% (active) | 68% (inactive) | 97% (active) | 99.2% (active) and 99.7% (active)
6 | NC1=C(Cl)C(=O)c2ccccc2C1=O | 6% (inactive) and 9% (inactive) | 97% (active) and 99% (active) | 87.5% (active) and 98.2% (active) | 0% (inactive) and -30% (inactive) | 93% (active) and 98% (active) | 79.8% (active) and 93.6% (active) | 7% (inactive) and 10% (inactive) | 95% (active) and 97% (active) | 91.4% (active) and 97.8% (active) | 15% (inactive) and 4% (inactive) | 61% (inactive) and 97% (active) | 76.7% (active) and 78.8% (active) | 16% (inactive) and 7% (inactive) | 97% (active) and 98% (active) | 84.3% (active) and 95.5% (active) | 8% (inactive) and 7% (inactive) | 96% (active) and 98% (active) | 88.5% (active) and 95.5% (active)
7 | O=c1c(Cl)c(Cl)cnn1-c1ccccc1 | 33% (inactive) | 58% (inactive) | 30.9% (inactive) and 6.8% (inactive) | 1% (inactive) | 22% (inactive) | 45% (inactive) and -8.9% (inactive) | -6% (inactive) | 14% (inactive) | 35.7% (inactive) and -2.25% (inactive) | 17% (inactive) | 19% (inactive) | 28.1% (inactive) and 13.8% (inactive) | 10% (inactive) | 21% (inactive) | 23.9% (inactive) and -9.2% (inactive) | 8% (inactive) | 26% (inactive) | 72.6% (active) and -13.8% (inactive)
8 | c1ccc(-c2[nH]c3ccccc3c2-c2ccccn2)cc1 | 3% (inactive) | 8% (inactive) | 91.8% (active) | -2% (inactive) | -2% (inactive) | 99.3% (active) | 4% (inactive) | 23% (inactive) | 95.6% (active) | 4% (inactive) | 8% (inactive) | 99.1% (active) | 0% (inactive) | 2% (inactive) | 98.7% (active) | 5% (inactive) | 13% (inactive) | 98.8% (active)
9 | OC1CN(Cc2ccccc2)C[C@@H]1O (stereo not given in full) | 8% (inactive) | 99% (active) | 23% (inactive) | 11% (inactive) | 99% (active) | -7.9% (inactive) | 10% (inactive) | 99% (active) | -4.5% (inactive) | 17% (inactive) | 93% (active) | 59.6% (inactive) | 11% (inactive) | 99% (active) | -0.5% (inactive) | 25% (inactive) | 99% (active) | 36.8% (inactive)
10 | CC(=O)OC(OC(C)=O)c1c2ccccc2cc2ccccc12 | 36% (inactive) | 97% (active) | 89.3% (active) | 15% (inactive) | 96% (active) | 93.2% (active) | 27% (inactive) | 97% (active) | 88.9% (active) | 14% (inactive) | 92% (active) | 91.1% (active) | 8% (inactive) | 97% (active) | 85.5% (active) | 23% (inactive) | 97% (active) | 85.7% (active)
11 | CCC[CH2][Sn]1([CH2]CCC)[O]N=C(c2ccccc2)C(c2ccccc2)[O]1 (stereo not given) | 19% (inactive) | 19% (inactive) | 88.4% (active) | 20% (inactive) | 20% (inactive) | 87.8% (active) | -1% (inactive) | -1% (inactive) | 89.4% (active) | 8% (inactive) | 8% (inactive) | 79.7% (active) | 12% (inactive) | 12% (inactive) | 78.8% (active) | 12% (inactive) | 12% (inactive) | 79.9% (active)
12 | CCN(CC)Cc1cc2[nH]c3c4ccc(Cl)cc4ncc3c2cc1OC (tested in a mixture with another compound) | 3% (inactive) | 71% (active) | 59.4% (inactive) and 65% (inactive) | 2% (inactive) | 58% (inactive) | 38.8% (inactive) and 66% (inactive) | 0% (inactive) | 48% (inactive) | 55.1% (inactive) and 74.2% (active) | -2% (inactive) | 47% (inactive) | -1.65% (inactive) and 29.1% (inactive) | 4% (inactive) | 58% (inactive) | 44.8% (inactive) and 48.6% (inactive) | 3% (inactive) | 74% (active) | 64.3% (inactive) and 77.5% (active)
13 | O=[N+]([O-])c1c(Cl)nc2ccccn12 | 2% (inactive) | 26% (inactive) | 14.4% (inactive) | 3% (inactive) | 28% (inactive) | 26.1% (inactive) | 2% (inactive) | 27% (inactive) | 31.1% (inactive) | 2% (inactive) | 15% (inactive) | -0.55% (inactive) | 0% (inactive) | 14% (inactive) | -2.05% (inactive) | 2% (inactive) | 26% (inactive) | 70.5% (active)
14 | CCCC(C)NCCOC(=O)C(c1ccccc1)C1CCCCC1 (stereo not given) | -11% (inactive) | 49% (inactive) | 85.6% (active) | 3% (inactive) | 36% (inactive) | 14.2% (inactive) | -3% (inactive) | 60% (inactive) | 85.5% (active) | -2% (inactive) | 36% (inactive) | 34.3% (inactive) | 0% (inactive) | 49% (inactive) | 57.5% (inactive) | 1% (inactive) | 61% (inactive) | 73.2% (active)
15 | O=C1N(c2ccccc2)C(=O)N1c1ccccc1 | -8% (inactive) | -6% (inactive) | 1.05% (inactive) and 0.3% (inactive) | -19% (inactive) | -1% (inactive) | 25.6% (inactive) and -2.2% (inactive) | -11% (inactive) | 3% (inactive) | 43.2% (inactive) and -12.2% (inactive) | 20% (inactive) | 17% (inactive) | 0.1% (inactive) and -20.9% (inactive) | 14% (inactive) | 17% (inactive) | 22.1% (inactive) and -12.4% (inactive) | -16% (inactive) | -11% (inactive) | 28.6% (inactive) and 2.3% (inactive)
